Compound activity: PubChem BioAssay, National Center for Advancing Translational Sciences (NCATS)
Cycloheximide cs: counter-screen for Shiga toxin inhibitors: cycloheximide protein synthesis inhibition. max response, %. 300,000 tested, 12% active. cell reporter, cycloheximide protein synthesis inhibition counterscreen. AID 2314; in the data active means max response mostly above about 13%, no sharp cut-off; inactive means mostly below about 14%; further: read at 38.3 µM for the half of the compounds with a filed dose; 0% is about no effect
Pf growth 48h: inhibits P. falciparum growth in the first generation, 48 h; P. falciparum luciferase growth in erythrocytes, 48 h; Potency, µM (titrated, usually from 28.7 µM), for inactives: at the top dose activity change, negative = inhibition, most hits filed as inhibitors; 310,000 tested, 5.9% active; AID 504832; further: potency means the concentration at half of the fitted maximal effect; on the % scale 0 is the no-effect control and ±100 the full control effect
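Growth was read as firefly luciferase luminescence after a 48 h, 37 C, 5% CO2 exposure of compounds to reporter-bearing P. falciparum cultures (0.1% parasitemia, 2% hematocrit final) in Albumax-supplemented RPMI 1640.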
LmPK inhibitor: inhibitors of Leishmania mexicana pyruvate kinase | purified LmPK, Kinase-Glo ATP luminescence, 1 h | 290,000 tested, 0.37% active | Potency, µM (top dose mostly 57.5 µM), without a hit: top-dose activity change, negative = inhibition, hits mostly inhibitors | Q27686 | AID 1721; further: potency means the concentration at half of the fitted maximal effect; on the % scale 0 is the no-effect control and ±100 the full control effect
Target sequence (Q27686 whole entry, looked up): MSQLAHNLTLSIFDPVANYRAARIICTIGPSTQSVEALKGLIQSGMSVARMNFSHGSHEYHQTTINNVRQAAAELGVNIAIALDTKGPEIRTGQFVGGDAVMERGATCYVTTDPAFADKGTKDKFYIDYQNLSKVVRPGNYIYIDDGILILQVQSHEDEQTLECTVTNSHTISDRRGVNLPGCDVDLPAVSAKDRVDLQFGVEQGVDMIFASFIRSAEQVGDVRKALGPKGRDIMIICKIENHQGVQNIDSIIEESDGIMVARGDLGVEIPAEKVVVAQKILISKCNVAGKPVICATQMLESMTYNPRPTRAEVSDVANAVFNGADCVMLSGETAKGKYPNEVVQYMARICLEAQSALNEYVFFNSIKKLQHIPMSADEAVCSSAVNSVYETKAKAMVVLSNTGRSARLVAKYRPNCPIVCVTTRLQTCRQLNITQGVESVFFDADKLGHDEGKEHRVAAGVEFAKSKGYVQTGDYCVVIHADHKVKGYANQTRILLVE
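Screened at intermediate enzyme activity to detect both inhibitors and activators: LmPK at 0.1 nM, with a 0.5 nM enzyme column as activation reference. PEP 0.5 mM, ADP 0.1 mM; ATP detected by luminescence after 1 h.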
Shiga inhibitor: inhibitors of Shiga toxin in Vero cells. 290,000 tested, 9.2% active. Vero cells, Shiga toxin protein synthesis inhibition reporter. inhibition, % at 38.7 µM. AID 2315; in the data active means inhibition mostly above about 28%, no sharp cut-off; inactive means mostly below about 43%; further: 0% is about no effect
Pf growth 96h: P. falciparum growth inhibition at 96 hours; P. falciparum luciferase reporter growth, 96 h; 320,000 tested, 6.9% active; Potency, µM (titrated, usually from 28.7 µM), for inactives: at the top dose activity change, negative = inhibition, actives largely listed as inhibitors; further: potency means the concentration at half of the fitted maximal effect; on the % scale 0 is the no-effect control and ±100 the full control effect
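Two parasite generations (96 h, 37 C, 5% CO2) of compound exposure in infected erythrocytes (0.05% parasitemia, 2% hematocrit). Luciferase-reporter P. falciparum; decreased luminescence indicates inhibited growth, aimed at apicoplast-acting delayed death.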
* marks the source's active call; other numbers are inactive results; ? = inconclusive; nt = not tested or not shown; [ ] = remark or other dose. Shown are actives, neighbours in structure and some others; about 22% of the full set was active somewhere. Unless noted, the call rests on the fitted dose curve; in most records, active means well fitted inhibition curve with a large enough effect; inconclusive means small, poorly fitted or top-dose-only effect, or another doubt; inactive means no such curve, though single readings can be large or run the other way.

SMILES	Cycloheximide cs	Pf growth 48h	LmPK inhibitor	Shiga inhibitor	Pf growth 96h
N#CCc1c(C#N)c(N)nc(N2CCN(S(=O)(=O)c3ccccc3F)CC2)c1C#N	3	?	4%	5	?
Cc1ccccc1/C=N/NC(=O)Cn1nnc(N)n1	-3	8%	-3%	1	-12%
Cc1ccc(-n2c(SCC(=O)NCC3CCCO3)nnc2-c2ccoc2C)cc1 (configuration not stated)	-3	nt	6%	-2	nt
OC1(c2ccc(Cl)cc2)CCN(Cc2cn[nH]c2-c2ccccc2)CC1	7	?	3%	-6	9.3µM*
CCOC(=O)c1cc(-c2ccccc2)n(CCC(=O)N2CCN(c3ccccn3)CC2)c1C	-5	?	0%	-10	13µM*
CCOC(=O)c1[nH]c2ccc(Br)cc2c1NC(=O)CCN1CCN(C(=O)OCC)CC1	15	10µM*	1%	0	9%
CCOC(=O)Nc1ccc(N2CCOCC2)c(S(=O)(=O)N2CCOCC2)c1	-3	-11%	-2%	-10	29%
Cc1ccc(O)c(CNCCNCc2cc(C)ccc2O)c1	nt	7.4µM*	nt	nt	2.6µM*
Cc1ccc(NC(=O)c2cnn(-c3ccccc3)c2C)cc1C	16	197%	-8%	39	-28%
O=C(C1=C[C@@H](C2CC2)C[C@@H](OCc2ccc(CO)cc2)O1)N1CCN(Cc2ccc3c(c2)OCO3)CC1	-3	0%	8%	-6	13%
COc1ccc(C(=O)NN/C(C)=C/C(=O)c2ccccc2)cc1	11*	?	2%	62	?
Cc1c(CC(=O)N2C[C@H]3C[C@@H](C2)c2cccc(=O)n2C3)c(=O)oc2cc(O)c(Cl)cc12	-3	20%	-9%	-6	68%
O=C(C1CC1)N1CCc2cc(Br)cc(S(=O)(=O)NCc3ccccn3)c21	-3	-18%	-10%	-3	51%
Cc1cc(C(=O)Nc2ccccc2)c2ccccc2n1	-3	11%	-7%	-14	13µM*
NC(=S)Nc1nc2ccccc2s1	38*	?	1%	64*	?
CCCN1CCC(=O)N([C@H](CSc2ccccc2)Cc2ccccc2)CC1	-3	?	-3%	18	?
CC1(C)Cc2c(C#N)c(NC3CCCCC3)nc(-c3ccco3)c2CO1	2	5.9µM*	-13%	5	9.3µM*
COC(=O)c1ccc(NC(=O)CSc2nnc(COc3ccc4c(c3)CCCC4)o2)cc1	3	-7%	2%	-17	1.9µM*
COC(=O)c1cc(-c2ccc(Br)cc2)n[nH]1	29*	nt	0%	41*	?
Cn1cc(C(=O)NC2CCCCC2)c(=O)c2cc(S(=O)(=O)N3CCOCC3)ccc21	1	?	16%	-2	?
CCC(=O)O	25	nt	nt	61	nt
Cc1ccc(CNCCC2=CCCCC2)cc1	1	-28%	2%	4	nt
COc1cccc(Oc2ccc(C(F)(F)F)cc2N)c1	29*	52%	7%	87*	46%
c1ccc2c(C[C@@H]3CNCCN3CC3CCCCC3)cccc2c1	nt	?	nt	nt	12µM*
Cc1ccc(S(=O)(=O)Nc2ccccc2C(=O)N2CCCCCC2)cc1	-3	27%	5%	1	?
CN(C)S(=O)(=O)c1ccc2c(c1)Cc1cc(S(=O)(=O)N(C)C)ccc1-2	7	11%	-12%	-4	22%
CCOc1ccccc1C(=O)N/N=C/c1ccoc1	11	-1%	-14%	-11	?
COCc1cc(CNC(=O)C2CCC(=O)N(Cc3ccccc3OC)C2)[nH]n1 (configuration not stated)	-2	5%	-5%	2	9%
